Where “and” joins values, the source holds several entries; their conditions need not be identical. Equal entries are not always repeated. Results filed as inconclusive are left out. Entries that show only a call come without a potency. Some structures have more than one record in an assay (separate samples or runs), and their calls can disagree. Calls of active or inactive are those of the source. Unless noted, the call rests on the fitted dose curve; in most records, active means well fitted curve in the direction sought with a large enough effect in the repeat runs; inconclusive means weak or mixed curves; inactive means no such curve, though single readings can be large; an effect the other way counts as inactive or inconclusive.
How the values were obtained:
[1] = qHTS assay for small molecule agonists of the p53 signaling pathway (AID 651631; calls by dose curve; further: nearly all actives have a fitted effect of over 15% in size; further: potency means the concentration at half of the fitted maximal effect)
In short: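 Testing took place in human colorectal HCT-116 cells with stable p53RE-driven beta-lactamase. After 16 h of compound exposure at 37 °C, a FRET substrate was added and fluorescence recorded 2 h later.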

[2] = qHTS assay for small molecules that induce genotoxicity in human embryonic kidney cells expressing luciferase-tagged ATAD5 (AID 651632); further: nearly all actives have a fitted effect of over 15% in size
In short: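 Genotoxicity read-out via ATAD5-luciferase: HEK293T cells, 16 hr compound incubation at 37C, Amplite detection.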

[3] = qHTS assay for small molecule agonists of the p53 signaling pathway - cell viability (AID 651633; calls by dose curve; further: nearly all actives have a fitted effect of over 30% in size; further: potency means the concentration at half of the fitted maximal effect)
In short: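 p53RE-bla cells, seeded at 4,000 per well and rested 5 h at 37 C/5% CO2, received compounds in DMSO for 16 h at 37 C. CellTiter-Glo was then added, and luminescence was read after 30 min at room temperature to gauge cytotoxicity.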

[4] = qHTS assay for small molecules that induce genotoxicity in human embryonic kidney cells expressing luciferase-tagged ATAD5 - cell viability (AID 651634; calls by dose curve; further: nearly all actives have a fitted effect of over 25% in size; further: potency means the concentration at half of the fitted maximal effect)
In short: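 Live-cell protease activity (CellTiter-Fluor, fluorescence) indicates viability. HEK293T cells with luciferase-tagged ATAD5; 15.5 hr compound treatment at 37C.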

[5] = qHTS assay for small molecule disruptors of the mitochondrial membrane potential - cell viability (AID 720634; calls by dose curve; further: nearly all actives have a fitted effect of over 20% in size; further: potency means the concentration at half of the fitted maximal effect)
In short: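 Human hepatoma HepG2 cells were treated for 1 hr with test chemicals, then given m-MPI dye and CellTiter-Glo. Cell viability reflects luminescence proportional to cellular ATP.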

[6] = qHTS assay for small molecule disruptors of the mitochondrial membrane potential (AID 720635); further: potency means the concentration at half of the fitted maximal effect
In short: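 HepG2 cells (2,000/well) attached overnight at 37C, then took compound for 1 hr at 37C, 5% CO2. Mito-MPS dye was added for 30 min; fluorescence was read at 490/535 nm (monomers) and 540/590 nm (aggregates).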

[7] = qHTS assay to test for compound auto fluorescence at 590 nm (red) in HepG2 cells (AID 720674)
In short: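 Compound auto-fluorescence is scored relative to Rose Bengal sodium, measured at 540/590 nm in live HepG2 cultures after 1 hr compound contact (37 C, 5% CO2).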

[8] = qHTS assay to test for compound auto fluorescence at 535 nm (green) in HepG2 cells (AID 720675)
[9] = qHTS assay to test for compound auto fluorescence at 460 nm (blue) in HEK293 cells (AID 720678)
In short: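 HEK293, 2,000 cells/well, 10% dialyzed FBS; attach 4-5 hr 37C; pin compound or DMSO; o/n 37C/5% CO2; fluorescence 405/460 nm; triamterene-equivalent units.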

[10] = qHTS assay to test for compound auto fluorescence at 590 nm (red) in HEK293 cells (AID 720679)
In short: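 Intensity at 540nm excitation and 590nm emission is reported as Rose Bengal sodium-equivalent autofluorescence. Measurements followed overnight exposure (37C, 5% CO2) of HEK293 cells, 2,000 per well, to 23 nL compound.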

[11] = qHTS assay to test for compound auto fluorescence at 460 nm (blue) in HEK293 cell free culture (AID 720681)
In short: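 Test compounds were pinned into cell-free culture medium (DMEM with 10% FBS) and fluorescence was read directly at Ex/Em 405/460 nm. Signals were expressed as fluorescence equivalents of triamterene, with DMSO vehicle as control.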

[12] = qHTS assay to test for compound auto fluorescence at 535 nm (green) in HEK293 cell free culture (AID 720682)
In short: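 DMEM + 10% FBS, cell-free; cpd or DMSO pinned in; Ex485/Em535 read; output as fluorescein-equivalent signal.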

[13] = qHTS assay to test for compound auto fluorescence at 590 nm (red) in HEK293 cell free culture (AID 720683)
In short: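 Tox21 10K library compounds were pinned into cell-free DMEM with 10% FBS and fluorescence was read at excitation 540 nm. Activity is expressed as Rose Bengal sodium equivalency.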

[14] = qHTS assay to test for compound auto fluorescence at 590 nm (red) in HepG2 cell free culture (AID 720684)
In short: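 Measured in medium alone (MEM containing 10% FBS) following pintool addition of compound; emission at 590 nm with 540 nm excitation, referenced to Rose Bengal sodium.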

[15] = qHTS assay to test for compound auto fluorescence at 460 nm (blue) in HepG2 cell free culture (AID 720685)
In short: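 Compound (23 nL) or DMSO pinned into cell-free MEM with 10% FBS; blue fluorescence read at 405/460 nm excitation/emission, expressed as auto-fluorescence equivalency to triamterene.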

[16] = qHTS assay to test for compound auto fluorescence at 535 nm (green) in HepG2 cell free culture (AID 720686)
[17] = qHTS assay to test for compound auto fluorescence at 460 nm (blue) in HepG2 cells (AID 720687)
In short: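 Cells (2,000/well in MEM with 10% FBS) attached overnight at 37 C, then were exposed to compound or DMSO for 1 hr at 37 C, 5% CO2. Fluorescence read at Ex/Em 405/460 nm, expressed as triamterene-equivalent signal.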

[18] = qHTS assay to test for compound auto fluorescence at 535 nm (green) in HEK293 cells (AID 720680)
[19] = molecular target: Glucocorticoid receptor (Homo sapiens) (UniProt P04150); assay: qHTS assay to identify small molecule antagonists of the glucocorticoid receptor (GR) signaling pathway (AID 720692; active means well fitted inhibition curve with a large enough effect in the signal ratio in the repeat runs, not every such curve was filed as active; the % refers to the signal ratio; further: potency means the concentration at half of the fitted maximal effect)
Glucocorticoid receptor (Homo sapiens), sequence (P04150 whole entry, looked up): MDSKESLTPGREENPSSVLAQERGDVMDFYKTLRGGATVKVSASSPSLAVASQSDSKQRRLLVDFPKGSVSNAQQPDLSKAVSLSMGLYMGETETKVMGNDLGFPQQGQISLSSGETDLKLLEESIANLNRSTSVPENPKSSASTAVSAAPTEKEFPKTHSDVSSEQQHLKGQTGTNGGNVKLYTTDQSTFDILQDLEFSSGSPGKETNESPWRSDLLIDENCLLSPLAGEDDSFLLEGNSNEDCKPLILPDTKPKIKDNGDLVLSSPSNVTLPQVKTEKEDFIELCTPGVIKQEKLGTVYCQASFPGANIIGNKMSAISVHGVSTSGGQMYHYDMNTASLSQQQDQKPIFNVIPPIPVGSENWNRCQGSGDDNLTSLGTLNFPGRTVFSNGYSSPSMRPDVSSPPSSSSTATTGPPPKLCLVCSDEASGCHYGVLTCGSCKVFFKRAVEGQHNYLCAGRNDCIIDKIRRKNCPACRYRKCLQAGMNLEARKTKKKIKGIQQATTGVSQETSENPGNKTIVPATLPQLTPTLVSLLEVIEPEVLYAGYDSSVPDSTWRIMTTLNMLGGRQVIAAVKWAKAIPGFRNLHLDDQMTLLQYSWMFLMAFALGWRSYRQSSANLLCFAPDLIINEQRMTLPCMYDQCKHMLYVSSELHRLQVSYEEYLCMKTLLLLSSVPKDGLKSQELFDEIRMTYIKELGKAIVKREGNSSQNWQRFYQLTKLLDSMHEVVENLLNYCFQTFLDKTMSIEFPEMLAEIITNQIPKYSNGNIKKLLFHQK
In short: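 Fluorescence from cleaved LiveBLAzer B/G FRET substrate reports GRE-driven beta-lactamase in HeLa cells; compounds are tested against 5 nM dexamethasone (final) over 18 h at 37 C, substrate incubation 2 h at room temperature.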

[20] = molecular target: Glucocorticoid receptor (Homo sapiens) (UniProt P04150); assay: qHTS assay to identify small molecule agonists of the glucocorticoid receptor (GR) signaling pathway (AID 720691; active means well fitted activation curve with a large enough effect in the signal ratio in the repeat runs, not every such curve was filed as active; the % refers to the signal ratio)
In short: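 Beta-lactamase reporter activity, read as fluorescence intensity, was measured in GR-bla HeLa cells exposed to compounds for 18 h at 37 C and then loaded with LiveBLAzer B/G FRET substrate for 2 h at room temperature.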

| Compound | Potency [1] | Potency [2] | Potency [3] | Potency [4] | Potency [5] | Potency [6] | outcome [7] | outcome [8] | Potency [9] | outcome [10] | Potency [11] | outcome [12] | outcome [13] | outcome [14] | Potency [15] | outcome [16] | Potency [17] | outcome [18] | Potency [19] | outcome [20] |
| --- | --- | --- | --- | --- | --- | --- | --- | --- | --- | --- | --- | --- | --- | --- | --- | --- | --- | --- | --- | --- |
| CN(C)P(=O)(N(C)C)N(C)C | inactive | inactive | inactive | inactive | inactive | inactive | inactive | inactive | inactive | inactive | inactive | inactive | inactive | inactive | inactive | inactive | inactive |  |  |  |
| ClCC(Cl)CCl | inactive | inactive | inactive | inactive | inactive | inactive | inactive | inactive | inactive | inactive | inactive | inactive | inactive | inactive | inactive | inactive | inactive | inactive | inactive |  |
| CCC/C=N/O | inactive | inactive | inactive | inactive | inactive | inactive | inactive |  | inactive | inactive | inactive | inactive | inactive | inactive | inactive |  | inactive |  | inactive |  |
| COc1ccc(C=O)cc1OC | inactive | inactive | inactive | inactive | inactive |  | inactive |  | inactive | inactive | inactive | inactive | inactive | inactive | inactive |  | inactive |  |  |  |
| O=C1CCCO1 | inactive | inactive | inactive | inactive | inactive | inactive | inactive |  | inactive | inactive | inactive | inactive | inactive | inactive | inactive | inactive | inactive | inactive | inactive |  |
| CC[n+]1c(-c2ccccc2)c2cc(N)ccc2c2ccc(N)cc21 | 3.35 µM (active) and 10.6 µM (active) and 2.16 µM (active) |  | 9.44 µM (active) and inactive | 23.7 µM (active) and 54.2 µM (active) | inactive | 2.21 µM (active) | inactive | inactive | inactive | inactive | inactive | inactive | inactive | inactive | inactive | inactive | inactive | inactive |  |  |
| CCOP(=O)(OCC)OCC | inactive | inactive | inactive | inactive | inactive | inactive | inactive | inactive | inactive | inactive | inactive | inactive | inactive | inactive | inactive |  | inactive | inactive | inactive | inactive |
| C[N+](C)(C)C | inactive |  | inactive | inactive |  |  | inactive | inactive | inactive | inactive | inactive | inactive | inactive | inactive | inactive | inactive | inactive | inactive |  |  |
| CNC(=O)CSP(=S)(OC)OC |  | inactive | inactive | inactive | inactive | inactive | inactive | inactive | inactive | inactive | inactive | inactive | inactive | inactive | inactive | inactive | inactive | inactive |  |  |
| CC1(C)C(C(=O)OC(C#N)c2cccc(Oc3ccccc3)c2)C1(C)C (stereo not given) | inactive |  | inactive | inactive | 54.4 µM (active) | 30.9 µM (active) | inactive | inactive | inactive | inactive | inactive | inactive | inactive | inactive | inactive |  | inactive | inactive |  |  |
| Clc1cccc(Cl)c1 |  | inactive | inactive | inactive | inactive | inactive | inactive | inactive | inactive | inactive | inactive | inactive | inactive | inactive | inactive | inactive | inactive | inactive | inactive |  |
| O=C(O)c1nn(Cc2ccc(Cl)cc2Cl)c2ccccc12 | inactive |  | inactive | inactive | inactive | inactive | inactive |  | inactive | inactive | inactive | inactive | inactive | inactive | inactive | inactive | inactive |  | inactive and 43.4 µM (active) |  |
| OC(c1ccc(Cl)cc1)(c1cncnc1)c1ccccc1Cl (stereo not given) | inactive |  | inactive | inactive |  | 49.4 µM (active) and 30.6 µM (active) | inactive |  | inactive | inactive | inactive | inactive | inactive | inactive | inactive | inactive | inactive | inactive | 49 µM (active) |  |
| c1ccc2c(c1)Nc1ccccc1S2 | inactive |  | inactive | inactive | 29.8 µM (active) | 7.5 µM (active) and 4.33 µM (active) | inactive |  | inactive | inactive | inactive | inactive | inactive | inactive | inactive | inactive | inactive | inactive |  |  |
| CCOP(=S)(OCC)SCn1c(=O)oc2cc(Cl)ccc21 |  | inactive | inactive | inactive | 54.5 µM (active) | 29.3 µM (active) and 27.3 µM (active) | inactive | inactive | inactive | inactive | inactive | inactive | inactive | inactive | inactive | inactive | inactive | inactive | inactive | inactive |
| [CH3][Sn]([Cl])([Cl])[Cl] | inactive |  | inactive | inactive | inactive | inactive | inactive | inactive | inactive | inactive | inactive | inactive | inactive | inactive | inactive |  | inactive |  | inactive | inactive |

From PubChem BioAssay (Tox21)
